Molecules are shown by their SMILES. Values joined by “and” are separate entries in the source; they are usually repeats but may differ in a detail not shown here. Identical values can stand only once. Records with an inconclusive call do not appear. Active and inactive are the calls of the source. Unless noted, the call rests on the fitted dose curve; in most records, active means well fitted curve in the direction sought with a large enough effect in the repeat runs; inconclusive means weak or mixed curves; inactive means no such curve, though single readings can be large; an effect the other way counts as inactive or inconclusive.

Experiment [1] in a line: qHTS assay to identify small molecule antagonists of the estrogen related receptor signaling pathway with the pleiotropic PPARgamma coactivator (PGC) from Tox21 10K library - cell viability counter screen (AID 1224840; active means well fitted cell-killing curve with a large enough effect in the repeat runs, not every such curve was filed as active; further: nearly all actives have a fitted effect of over 40% in size; further: potency means the concentration at half of the fitted maximal effect). The method, boiled down: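 Fluorescence read-out of CellTiter-Fluor viability reagent, added after cells had been exposed to compound in DMSO for 17.5 h at 37 C; 30 min development at 37 C/5% CO2. Cells: PGC/ERR line, 2,000/well.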
On the technique in general: In qHTS, concentration-response curves come from the screen itself.

Experiment [2] is described as follows: qHTS assay to identify small molecule agonists of the hypoxia (HIF-1) signaling pathway - cell viability counter screen (AID 1224844; calls by dose curve; further: nearly all actives have a fitted effect of over 50% in size; further: potency means the concentration at half of the fitted maximal effect). The procedure, abridged:
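CellTiter-Glo luminescence read-out, 30 min RT, taken in the same wells as the beta-lactamase HRE reporter assay; HRE-bla ME-180 cells, 0.5% dialyzed FBS, 17 hr compound treatment at 37C, 5% CO2.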

Experiment [3] can be described thus: qHTS RealTime-Glo MT Cell Viability Assay in HEK293 cells - 16 hour (AID 1224872). Further: nearly all actives have a fitted effect of over 50% in size. Further: potency means the concentration at half of the fitted maximal effect. The method, boiled down:
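Tox21 10K qHTS, HEK293, 600 cells/well, RealTime-Glo reagent co-dispensed with cells; 5 h preincubation, compound by pintool, 37 C, luminescence at 0–40 h.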

Experiment [4] can be described thus: qHTS RealTime-Glo MT Cell Viability Assay in HepG2 cells - 8 hour (AID 1224873). Further: nearly all actives have a fitted effect of over 55% in size. Further: potency means the concentration at half of the fitted maximal effect. The method, boiled down: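 HepG2 cells (600/well) mixed with RealTime-Glo MT reagent, settled 5 h at 37 C/5% CO2 before compound addition. Nonlytic NanoLuc luminescence from viable-cell prosubstrate reduction read repeatedly during 40 h treatment at 37 C.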
Experiment [5] is described as follows: qHTS assay to identify small molecule agonists of the androgen receptor (AR) signaling pathway in the presence of an antagonist - cell viability counter screen (AID 1259379). Further: nearly all actives have a fitted effect of over 25% in size. Further: potency means the concentration at half of the fitted maximal effect. The procedure, abridged: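 Viability counter screen: CellTiter-Fluor fluorescence, measured in the same wells as the luciferase read-out. MDA-kb2 cells, 3,000/well, with nilutamide at 3.0uM final and compounds at 15 concentrations, 16 hr at 37C, 0% CO2.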

Experiment [6] in a line: qHTS assay to identify small molecule antagonists of the progesterone receptor (PR) signaling pathway - cell viability counter screen (AID 1346798). Further: nearly all actives have a fitted effect of over 50% in size. Further: potency means the concentration at half of the fitted maximal effect. The procedure, abridged:
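PR-UAS-bla HEK293T cells, 3,000/well in 2% charcoal-stripped FBS medium, dosed with compounds plus R5020 agonist and incubated 16 h at 37C. Viability then measured in the same wells by CellTiter-Glo luminescence after 30 min at RT.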

Experiment [7] can be described thus: qHTS assay to identify small molecule agonists of the RXR signaling pathway - cell viability counter screen (AID 1159529). Further: nearly all actives have a fitted effect of over 50% in size. Further: potency means the concentration at half of the fitted maximal effect. The procedure, abridged: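 RXR-alpha-UAS-bla HEK 293T cells in medium with 2% charcoal-stripped FBS were pre-incubated 5 hr, then compound-treated 16 hr at 37 C. Viability was read by CellTiter-Glo luminescence in the same wells as the beta-lactamase assay, with tetraoctyl ammonium bromide as positive control.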

The nature of experiment [8]: qHTS assay to identify small molecule agonists of the estrogen receptor beta (ER-beta) signaling pathway - cell viability counter screen (AID 1259380). Further: nearly all actives have a fitted effect of over 30% in size. Further: potency means the concentration at half of the fitted maximal effect. The procedure, abridged: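 Luminescence read-out (CellTiter-Glo, 30 min, room temp) taken in the same wells as the beta-lactamase reporter assay; ER-beta-UAS-bla HEK293T cells exposed to DMSO-dissolved compounds for 16 hr at 37C in 2% charcoal-stripped FBS medium.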

Experiment [9] can be described thus: Caspase-3/7 induction in CHO-K1 cells by small molecules, qHTS cell viability counter screen (AID 1346979). Further: nearly all actives have a fitted effect of over 35% in size. Further: potency means the concentration at half of the fitted maximal effect. The procedure, abridged:
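Wild-type CHO-K1 cells (1,500/well) treated with compound after 5 h plating; after 16 h at 37C, viability read as CellTiter-Fluor fluorescence following 1 h reagent incubation, in the same wells as the caspase read.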

Experiment [10] addresses Cytochrome P450 3A4 (Homo sapiens) (UniProt P08684). Nature of the experiment: Cytochrome P450 Family 3 Subfamily A Member 4 (CYP3A4) small molecule antagonists: luciferase reporter qHTS assay (AID 1671201). Further: nearly all actives have a fitted effect of over 50% in size. Further: potency means the concentration at half of the fitted maximal effect. The method, boiled down: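 P450-Glo CYP3A4 luminescent assay: compounds preincubated 10 min at room temperature with enzyme and proluciferin substrate, NADPH regeneration added, 1 h room-temperature reaction, stopped with luciferin detection reagent; luminescence read after 20 min. Ketoconazole positive control.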

Experiment [11] in a line: qHTS assay for small molecule agonists of the p53 signaling pathway (AID 651631; calls by dose curve; further: nearly all actives have a fitted effect of over 15% in size; further: potency means the concentration at half of the fitted maximal effect). The method, boiled down: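 HCT-116 cells carrying a beta-lactamase reporter under p53 response elements were dosed with compound for 16 h at 37 °C. LiveBLAzer B/G FRET substrate was then added for 2 h at room temperature, and fluorescence intensity was read to detect pathway agonism.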
The target of experiment [12] is Nuclear receptor subfamily 1 group I member 3 (Homo sapiens) (UniProt Q14994). The experiment can be described thus: qHTS assay to identify small molecule agonists of the constitutive androstane receptor (CAR) signaling pathway (AID 1224839). Further: nearly all actives have a fitted effect of over 15% in size. Further: potency means the concentration at half of the fitted maximal effect. The procedure, abridged: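 HepG2 cells stably co-transfected with hCAR and a CYP2B6-2.2kb luciferase reporter; compounds at 15 concentrations with 0.75 uM PK11195 present. After 24 hr at 37 C, luciferase read by ONE-Glo luminescence.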
Chain of Nuclear receptor subfamily 1 group I member 3 (Homo sapiens) (Q14994 whole entry, looked up): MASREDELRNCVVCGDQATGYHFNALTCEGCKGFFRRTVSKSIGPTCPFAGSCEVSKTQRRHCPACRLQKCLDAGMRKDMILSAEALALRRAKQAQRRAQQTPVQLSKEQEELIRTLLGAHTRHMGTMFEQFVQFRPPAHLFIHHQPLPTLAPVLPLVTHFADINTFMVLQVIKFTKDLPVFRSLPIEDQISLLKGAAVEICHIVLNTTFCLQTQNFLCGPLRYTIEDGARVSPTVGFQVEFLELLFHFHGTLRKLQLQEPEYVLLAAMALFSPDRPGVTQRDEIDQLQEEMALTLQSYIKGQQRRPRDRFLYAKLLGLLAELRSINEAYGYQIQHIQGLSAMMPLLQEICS

Experiment [13] in a line: qHTS assay to test for compound auto fluorescence at 535 nm (green) in HepG2 cells (AID 720675).
Experiment [14] in a line: qHTS assay to test for compound auto fluorescence at 590 nm (red) in HEK293 cells (AID 720679). The procedure, abridged: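 Red autofluorescence, HEK293 cells: 2,000 cells/well; attach 4-5 hr 37C; add 23 nL cpd or DMSO; incubate o/n 37C 5% CO2; read Ex540/Em590; Rose Bengal sodium reference.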
The nature of experiment [15]: qHTS assay to test for compound auto fluorescence at 590 nm (red) in HepG2 cell free culture (AID 720684). The method, boiled down:
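Rose Bengal sodium served as the reference for red signal. Test compounds were dispensed into serum-containing MEM (10% FBS) without cells, and plates were read at 540/590 nm.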

A short description of experiment [16]: qHTS assay to test for compound auto fluorescence at 460 nm (blue) in HepG2 cell free culture (AID 720685). The method, boiled down:
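Cell-free plates of MEM plus 10% FBS received 23 nL compound or DMSO vehicle; blue-channel (405/460 nm) intensity scored against triamterene as reference fluorophore.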

A short description of experiment [17]: qHTS assay to test for compound auto fluorescence at 535 nm (green) in HepG2 cell free culture (AID 720686).
Experiment [18] in a line: qHTS assay to test for compound auto fluorescence at 460 nm (blue) in HepG2 cells (AID 720687). The method, boiled down:
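HepG2 cells in MEM with 10% FBS, attached overnight at 37 C, were exposed to compound or DMSO for 1 hr at 37 C, 5% CO2. Blue fluorescence was read at 405/460 nm, with triamterene as reference fluorophore.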

The nature of experiment [19]: qHTS assay to identify small molecule agonists of H2AX - cell viability counter screen (AID 1224847; calls by dose curve; further: potency means the concentration at half of the fitted maximal effect; nearly all actives have a fitted effect of over 30% in size). The procedure, abridged: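 CHO-K1 cells plated overnight at 37C, then exposed 3 h at 37C to compounds at 15 concentrations (0.76% DMSO final). Viability by CellTiter-Glo luminescence after 30 min at room temperature.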
A short description of experiment [20]: Human pregnane X receptor (PXR) small molecule agonists, qHTS cell viability counter screen (AID 1346977). Further: nearly all actives have a fitted effect of over 50% in size. Further: potency means the concentration at half of the fitted maximal effect. The method, boiled down: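 PXR-Luc HepG2 cells (2,000/well, 5% charcoal-stripped FBS) preincubated 5 hr, then exposed to compounds 24 hr at 37 C. Viability read in the same wells by CellTiter-Fluor fluorescence, reagent added at 23 hr, 1 hr incubation.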

Chain of Cytochrome P450 3A4 (Homo sapiens) (P08684 whole entry, looked up): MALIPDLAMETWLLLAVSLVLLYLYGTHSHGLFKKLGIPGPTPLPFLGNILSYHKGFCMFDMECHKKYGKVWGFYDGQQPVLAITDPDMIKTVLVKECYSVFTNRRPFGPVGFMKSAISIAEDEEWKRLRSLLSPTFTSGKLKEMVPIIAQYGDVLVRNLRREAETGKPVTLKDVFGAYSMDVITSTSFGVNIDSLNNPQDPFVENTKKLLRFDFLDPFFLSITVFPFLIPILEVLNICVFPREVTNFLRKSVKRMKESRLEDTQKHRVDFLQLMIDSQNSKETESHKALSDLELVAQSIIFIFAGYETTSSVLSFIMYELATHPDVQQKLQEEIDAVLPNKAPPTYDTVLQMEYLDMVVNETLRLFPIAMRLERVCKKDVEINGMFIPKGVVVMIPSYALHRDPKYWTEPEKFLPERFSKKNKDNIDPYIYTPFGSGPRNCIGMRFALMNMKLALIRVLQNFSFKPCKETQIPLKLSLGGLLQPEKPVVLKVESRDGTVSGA

For `Oc1c(I)cc(I)cc1I`, the Potency result in [1], in experiment [3], in experiment [4], in experiment [5] and in experiment [6] was “inactive” throughout. Besides, the Potency in [2] was 38.9 µM (active).

`N#Cc1cc([N+](=O)[O-])ccc1N`: the Potency entry in [7], in [2], in experiment [3], in experiment [4], in [8] and in experiment [6] was “inactive” throughout. In addition, the Potency result in experiment [10] is “inactive”. For the same compound, the Potency in [9] was 61.1 µM (active).

On to `CCc1cccc(CC)c1N`, for which the Potency result in experiment [11] and in experiment [12] was “inactive” each time.

For `CCOC(=O)C(O)(c1ccc(Cl)cc1)c1ccc(Cl)cc1`, the Potency in [11] is 27.6 µM (active); in experiment [7], 31.2 µM (active) and 43.6 µM (active); in experiment [12] it was 55 µM (active) and 54.5 µM (active); in experiment [19] it was 90.7 µM (active) and 56.6 µM (active); in experiment [3], 19.7 µM (active) and 34.7 µM (active); in experiment [9], 61.8 µM (active). Moreover, the Potency result in experiment [13], in experiment [16], in experiment [17], in experiment [18], in experiment [2] and in [4] was “inactive” in each case. In addition, the Potency result in experiment [5], in [6] and in experiment [10] was “inactive” throughout. The compound was classed as inactive in [14] and in experiment [15].

Consider `O=S(=O)(C(Cl)(Cl)Cl)C(Cl)(Cl)Cl`, for which the Potency in [7] was 21.9 µM (active); in [1] it was 48.6 µM (active); in experiment [2], 12.3 µM (active); in experiment [19], 89.8 µM (active); in [3], 12.3 µM (active); in experiment [4] it was 38.9 µM (active). In addition, the Potency in experiment [5] is 61.1 µM (active); in [8], 21.7 µM (active); in [20], 61.1 µM (active); in experiment [9] it was 8.63 µM (active); in experiment [10], 2 µM (active). Also, the Potency result in experiment [12] and in experiment [6] was “inactive” throughout.

`CO/C=C(/C(=O)OC)c1ccccc1Oc1cc(Oc2ccccc2C#N)ncn1`: the Potency result in [13], in experiment [16], in experiment [17], in [18] and in [10] was “inactive” in each case. Also, the result in experiment [14] and in experiment [15] was inactive. The Potency in experiment [7] was 41.5 µM (active); in [1] it was 36.7 µM (active); in [19], 0.678 µM (active); in [5] it was 23.1 µM (active); in [8], 51.8 µM (active); in [6], 51.8 µM (active). For the same compound, the figures for the Potency in experiment [20] and in [9] were 6.52 µM (active) and 1.05 µM (active), respectively.

On to `Cc1cc(C)c(C(=O)P(=O)(c2ccccc2)c2ccccc2)c(C)c1`, for which the Potency in [7] was 49 µM (active); in [12] it was 15.4 µM (active); in [2] it was 43.6 µM (active); in experiment [3] it was 43.6 µM (active); in [8], 61.1 µM (active); in experiment [20] it was 61.1 µM (active). Moreover, the Potency in experiment [10] was 5.03 µM (active). In addition, the Potency entry in experiment [1] is “inactive”.

As for `c1ccncc1`, the Potency entry in experiment [11] is “inactive”.

As for `Nc1ccc(Cl)cc1Cl`, the Potency entry in [11] is “inactive”.

With `Nc1cccc(C(F)(F)F)c1`, the Potency entry in experiment [11] was “inactive”.

With `O=C1OC(=O)c2c(Cl)c(Cl)c(Cl)c(Cl)c21`, the Potency result in experiment [11] is “inactive”.

For the compound `c1cc(OCC2CO2)cc(OCC2CO2)c1` (stereo not given), in experiment [11], the Potency was 21.5 µM (active).

For `CCCCC(CC)COC(=O)CCCCC(=O)OCC(CC)CCCC` (stereo not given), the Potency result in experiment [11] was “inactive”.

For `CC(CCl)OP(=O)(OC(C)CCl)OC(C)CCl` (stereo not given), the Potency result in experiment [11] was “inactive”.

For the compound `Cc1c(N)cccc1[N+](=O)[O-]`, the Potency result in experiment [11] is “inactive”.

`Clc1ccccc1-c1ccccc1Cl`: the Potency result in [13], in experiment [16], in [17], in [18], in [1] and in experiment [4] was “inactive” in each case. In addition, the Potency entry in [5], in [20], in experiment [9] and in experiment [10] was “inactive” throughout. For the same compound, the outcome in [14] and in experiment [15] was inactive. The Potency in experiment [19] was 64.5 µM (active).
